system: Roseburia intestinalis; test: growth AUC relative to DMSO control (median of replicates) (fraction); higher = more growth (less inhibition), active = hit call of the paper; conditions: 20 µM; 24 h
Method in brief: (§1)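 In round-bottom 96-well plates sealed with pierced gas-permeable seals, gut bacterial monocultures in mGAM were grown anaerobically at 37 °C from OD600 0.05 with 20 µM compound (1% DMSO). OD600 readings were taken hourly for 24 h, and the minimum OD was set to 0. Area under the growth curve was then normalised to the plate median of solvent-only wells, or to row and column medians on the industrial chemical plate. The value given is the median of three biological replicates grown on separate days.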

Growth AUC, inactive:
O=C(O)C1(C(=O)Nc2ccc(Cl)cc2Cl)CC1 1.02
CC(C)N(C(=O)CS(=O)(=O)[O-])c1ccccc1.[Na+] 1.02
CCCCCCC(C)OC(=O)COc1nc(F)c(Cl)c(N)c1Cl (stereo unspecified) 0.967
CC(CNC(=S)[S-])NC(=S)[S-].[Zn+2] (mixture of isomers) 0.979
Cc1nn(C)c(OCC(=O)c2ccccc2)c1C(=O)c1ccc(Cl)cc1Cl 0.981

system: Streptococcus salivarius; test: as above; conditions: 20 µM; 24 h
Method in brief: as §1

Growth AUC, inactive:
C=C1C[C@]23C[C@@]1(O)CC[C@H]2[C@@]12C=C[C@H](O)[C@@](C)(C(=O)O1)[C@H]2[C@@H]3C(=O)O 0.904
S=C([S-])NCCNC(=S)[S-].[Mn+2] 1.07
O=C(O)COc1cccc(Cl)c1Cl 0.973
C#CC(C)N(C)C(=O)Nc1ccc(Cl)cc1 (stereo unspecified) 0.993
COc1cc(OC)c(Cl)cc1N 1.06
Cc1ccc(C)c(O)c1 1.09
CCOC(=O)C(C)Oc1ccc(Oc2cnc3cc(Cl)ccc3n2)cc1 (stereo unspecified) 1.05
CN(C)C(=O)Nc1cc(C(C)(C)C)on1 1
CCC(C)c1cc([N+](=O)[O-])cc([N+](=O)[O-])c1OC(=O)OC(C)C (stereo unspecified) 0.901
c1ccc(CNc2ncnc3nc[nH]c23)cc1 1.04
CC(C)OC(=O)N[C@H](C(=O)N[C@H](C)c1nc2ccc(F)cc2s1)C(C)C 0.959

— the supplement of paper PMC12669032
